Experimental data taken from PubChem BioAssay (Tox21).
“And” between values parts separate entries of the source, which are not always exact repeats. Equal entries are not always repeated. Records with an inconclusive call do not appear. The source made the active and inactive calls. Unless noted, calls come from the whole dose curve; as a rule, active = well fitted curve in the direction sought with a large enough effect in the repeat runs; inconclusive = weak or mixed curves; inactive = no such curve, though single readings can be large; an effect the other way counts as inactive or inconclusive.

What was measured:
[1] = qHTS assay for small molecule agonists of the p53 signaling pathway (AID 651631; calls by dose curve; note: nearly all actives have a fitted effect of over 15% in size; note: potency is the fitted concentration of half-maximal effect)
Outline: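 Fluorescence intensity from cleaved LiveBLAzer B/G substrate (2 h, room temperature) served as the signal. Beforehand, HCT-116 reporter cells bearing p53 response elements were treated 16 h at 37 °C with DMSO-dissolved compounds.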

[2] = qHTS assay for small molecules that induce genotoxicity in human embryonic kidney cells expressing luciferase-tagged ATAD5 (AID 651632); note: nearly all actives have a fitted effect of over 15% in size
Outline: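 HEK293T cells carrying a luciferase reporter tagged to ATAD5 were exposed to compound or DMSO vehicle for 16 hr at 37C, 5% CO2. Amplite was added, and after 30 min at room temperature luciferase activity was read as a marker of ATAD5 induction.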

[3] = qHTS assay for small molecule agonists of the p53 signaling pathway - cell viability (AID 651633; calls by dose curve;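 note: p53RE-bla HCT reporter cells with a stable beta-lactamase p53 reporter; series mostly up to about 83 µM; nearly all actives have a fitted effect of over 30% in size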)
Outline: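 Viability counter-read: CellTiter-Glo luminescence (30 min, room temperature) in the same p53RE-bla plates. These plates had been exposed to compounds for 16 h at 37 C.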

[4] = qHTS assay for small molecule disruptors of the mitochondrial membrane potential (AID 720635); note: potency is the fitted concentration of half-maximal effect
Outline: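 Mitochondrial membrane potential tracked with Mito-MPS dye, red aggregates (ex 540/em 590 nm) against green monomers (ex 490/em 535 nm). Compound treatment 1 hr at 37C, dye 30 min in HepG2.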

[5] = qHTS assay to test for compound auto fluorescence at 590 nm (red) in HepG2 cells (AID 720674)
Outline: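 Red autofluorescence (Ex/Em 540/590 nm, Rose Bengal sodium equivalents) was measured in HepG2 cells, 2,000 per well in MEM plus 10% FBS, plated overnight at 37 C. Readings were taken 1 hr after adding 23 nL compound or DMSO, at 37 C and 5% CO2.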

[6] = qHTS assay to test for compound auto fluorescence at 535 nm (green) in HepG2 cells (AID 720675)
[7] = qHTS assay to test for compound auto fluorescence at 460 nm (blue) in HEK293 cells (AID 720678)
Outline: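 After cell attachment (4-5 hr, 37C), compounds were pinned onto HEK293 monolayers in 10% dialyzed FBS medium. The blue channel (405/460 nm) was read following overnight culture. Equivalency was calculated against triamterene.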

[8] = qHTS assay to test for compound auto fluorescence at 590 nm (red) in HEK293 cells (AID 720679)
Outline: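 Plates of HEK293 cells (10% dialyzed FBS) are treated with 23 nL compound or DMSO vehicle after a 4-5 hr attachment period, incubated overnight at 37C, and read for red fluorescence at 540/590nm.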

[9] = qHTS assay to test for compound auto fluorescence at 535 nm (green) in HEK293 cells (AID 720680)
[10] = qHTS assay to test for compound auto fluorescence at 460 nm (blue) in HEK293 cell free culture (AID 720681)
Outline: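 Blue fluorescence (Ex 405/Em 460 nm, triamterene-equivalent) was read immediately after pin transfer of compound or DMSO into medium (DMEM, 10% FBS) without cells.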

[11] = qHTS assay to test for compound auto fluorescence at 590 nm (red) in HEK293 cell free culture (AID 720683)
Outline: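 Red-channel autofluorescence of compounds in culture medium (DMEM, 10% FBS), no cells, measured at 540/590 nm. Rose Bengal sodium is the reference fluorophore for equivalence.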

[12] = qHTS assay to test for compound auto fluorescence at 590 nm (red) in HepG2 cell free culture (AID 720684)
Outline: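 Steps: dispense MEM/10% FBS medium, no cells; pin compound or DMSO vehicle; read red channel, Ex/Em 540/590 nm. Output given as Rose Bengal sodium equivalents.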

[13] = qHTS assay to test for compound auto fluorescence at 460 nm (blue) in HepG2 cell free culture (AID 720685)
Outline: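 Compound (23 nL) or DMSO pinned into cell-free MEM with 10% FBS; blue fluorescence read at 405/460 nm excitation/emission, expressed as auto-fluorescence equivalency to triamterene.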

[14] = qHTS assay to test for compound auto fluorescence at 535 nm (green) in HepG2 cell free culture (AID 720686)
[15] = qHTS assay to test for compound auto fluorescence at 460 nm (blue) in HepG2 cells (AID 720687)
Outline: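 Blue-channel autofluorescence (Ex/Em 405/460 nm, triamterene-equivalent) was measured after 1 hr compound exposure at 37 C, 5% CO2. Cells were HepG2, plated overnight at 37 C in MEM plus 10% FBS.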

[16] = target: Glucocorticoid receptor (Homo sapiens) (UniProt P04150); assay: qHTS assay to identify small molecule agonists of the glucocorticoid receptor (GR) signaling pathway (AID 720691; active = well fitted activation curve with a large enough effect in the signal ratio in the repeat runs, not every such curve was filed as active; the % refers to the signal ratio)
Sequence of Glucocorticoid receptor (Homo sapiens) (P04150 whole entry, looked up): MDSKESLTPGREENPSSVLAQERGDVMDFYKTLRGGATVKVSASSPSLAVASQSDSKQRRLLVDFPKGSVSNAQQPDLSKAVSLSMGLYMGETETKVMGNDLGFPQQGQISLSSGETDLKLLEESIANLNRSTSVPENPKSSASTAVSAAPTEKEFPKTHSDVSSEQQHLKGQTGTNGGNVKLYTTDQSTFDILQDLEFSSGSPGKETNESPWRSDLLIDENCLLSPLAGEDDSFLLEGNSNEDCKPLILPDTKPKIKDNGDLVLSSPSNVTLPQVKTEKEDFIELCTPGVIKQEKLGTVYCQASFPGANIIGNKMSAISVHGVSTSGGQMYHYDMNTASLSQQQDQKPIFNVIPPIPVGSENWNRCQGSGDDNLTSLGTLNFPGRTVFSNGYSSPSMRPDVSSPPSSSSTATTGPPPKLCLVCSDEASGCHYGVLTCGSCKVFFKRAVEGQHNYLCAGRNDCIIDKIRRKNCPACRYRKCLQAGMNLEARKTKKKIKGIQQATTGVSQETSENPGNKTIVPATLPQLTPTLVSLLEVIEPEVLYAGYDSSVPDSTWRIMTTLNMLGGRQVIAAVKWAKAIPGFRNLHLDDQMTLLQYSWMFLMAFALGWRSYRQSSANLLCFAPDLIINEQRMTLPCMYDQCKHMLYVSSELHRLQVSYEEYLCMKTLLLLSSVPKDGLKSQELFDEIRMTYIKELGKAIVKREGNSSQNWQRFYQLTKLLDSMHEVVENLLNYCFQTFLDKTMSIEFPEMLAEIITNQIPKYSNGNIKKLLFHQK
Outline: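 GR-bla HeLa cells (beta-lactamase reporter under glucocorticoid response element) were plated 4 h at 37 C/5% CO2, given compounds in DMSO, and incubated 18 h at 37 C. LiveBLAzer B/G FRET substrate was added for 2 h at room temperature, then fluorescence intensity read.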

[17] = target: Glucocorticoid receptor (Homo sapiens) (UniProt P04150); assay: qHTS assay to identify small molecule antagonists of the glucocorticoid receptor (GR) signaling pathway (AID 720692; active = well fitted inhibition curve with a large enough effect in the signal ratio in the repeat runs, not every such curve was filed as active; the % refers to the signal ratio)
Outline: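 GR-bla HeLa cells (beta-lactamase reporter under glucocorticoid response element) were pre-plated 4 h at 37 C, treated with compounds plus 5 nM dexamethasone (final) for 18 h, then read by LiveBLAzer B/G FRET fluorescence after 2 h.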

[18] = qHTS assay for small molecules that induce genotoxicity in human embryonic kidney cells expressing luciferase-tagged ATAD5 - cell viability (AID 651634; calls by dose curve; note: nearly all actives have a fitted effect of over 25% in size)
Outline: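 HEK293T cells expressing luciferase-tagged ATAD5 were exposed to compound or DMSO for 15.5 hr at 37C, 5% CO2. Viability was then read as live-cell protease activity by CellTiter-Fluor fluorescence after 30 min at 37C.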

[19] = qHTS assay for small molecule disruptors of the mitochondrial membrane potential - cell viability (AID 720634; calls by dose curve; note: nearly all actives have a fitted effect of over 20% in size; note: potency is the fitted concentration of half-maximal effect)
Outline: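 HepG2 cells seeded overnight at 37 C, then exposed to compound or DMSO for 1 hr at 37 C, 5% CO2. m-MPI dye added, then CellTiter-Glo for 30 min at room temperature; viability read as ATP luminescence.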

[20] = qHTS assay to test for compound auto fluorescence at 535 nm (green) in HEK293 cell free culture (AID 720682)
Outline: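 Intrinsic compound fluorescence is measured in culture medium containing 10% FBS, with excitation at 485 nm and detection at 535 nm, referenced to fluorescein.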

Measured: Potency

O=C(Cc1ccccc1)OCCc1ccccc1
not listed: [18] | [19] | [20]
inactive: all other assays above

CCCBr
not listed: [3] | [10] | [12] | [20]
inactive: all other assays above

C[N+](C)(C)CC1CO1 (configuration not stated)
not listed: [16] | [17] | [18] | [20]
inactive: all other assays above

N#CC(C#N)=Cc1ccc(O)c(O)c1
active: [4] 11.9 µM
not listed: [3] | [10] | [16] | [17]
inactive: all other assays above

CCCC[P+](CC)(CCCC)CCCC (tested in a mixture with another compound)
not listed: [3] | [4] | [16] | [17]
inactive: all other assays above

CC(C)(C)NCC(O)c1cc(Cl)c(N)c(C(F)(F)F)c1 (configuration not stated)
not listed: [3] | [20]
inactive: all other assays above

Cc1nc2ccccc2c(=O)n1-c1ccccc1Cl
not listed: [4] | [7] | [10] | [19]
inactive: all other assays above

Cc1ccccc1
inactive: [1] | [2] | [18] | [4] | [16] | [17]

Cc1ccc2c(C)cccc2c1
not listed: [4] | [17] | [19]
inactive: all other assays above

CCCCCCCCCCCCCCCl
not listed: [3] | [19]
inactive: all other assays above

C[C@H]1O[C@H](OC2[C@@H](O)[C@@H](O)C(O)[C@H](O)[C@H]2O)[C@@H](N)C[C@@H]1N=C(N)C(=O)O (some centres not stated)
not listed: [18]
inactive: all other assays above

C1CS1
not listed: [4] | [16] | [17] | [18]
inactive: all other assays above

CCCC[N+](CCCC)(CCCC)CCCC
not listed: [3] | [4] | [17] | [18]
inactive: all other assays above

CCN(C(C)=O)c1cccc(-c2ccnc3c(C#N)cnn23)c1
not listed: [3] | [4] | [16] | [17] | [19]
inactive: all other assays above

CCCCNC(=O)OCC#CI
active: [1] 68.6 µM | [19] 8.59 µM and 27.3 µM | [4] 4.31 µM and 6.86 µM
not listed: [3] | [12] | [16] | [17] | [18] | [20]
inactive: all other assays above

Oc1cccc(Cl)c1
active: [4] 53.8 µM
not listed: [7] | [10] | [12] | [18]
inactive: all other assays above

C=CCc1ccccc1O
not listed: [3] | [4]
inactive: all other assays above

CCOP(=S)(S)OCC
not listed: [4] | [12] | [19]
inactive: all other assays above
